Measurements published in PubChem BioAssay (Tox21).
Inconclusive results are not listed. A number with no mark means an inactive call. The call rests on the fitted dose curve; in most records, active means well fitted cell-killing curve with a large enough effect in the repeat runs; inconclusive means weak or mixed curves, or effect the other way; inactive means flat fitted curve, though single readings scatter.
Further: nearly all actives have a fitted effect of over 45% in size.
On the % scale 0 is the no-effect control and ±100 the full control effect.

Assay: qHTS assay to identify small molecule agonists of the constitutive androstane receptor (CAR) signaling pathway - cell viability counter screen (AID 1224836)
Settings: HepG2-CYP2B6-hCAR viability, CellTiter-Fluor, 23 h, PK11195 added to every well; series mostly up to 92.4 µM; viability change, negative = cytotoxic: at the top concentration
Outline: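 Fluorescence from CellTiter-Fluor indicates live cells after 23 h exposure. The human hepatoma line expresses hCAR and a CYP2B6-2.2kb reporter. Incubation medium contains 0.75 uM PK11195 (final).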
For C[Si](C)O[Si](C)(C)O[Si](C)(C)O[Si](C)C, the “viability change, negative = cytotoxic” value was 2.27%.
For O=C(O)C1CCC(C(=O)O)CC1 (stereo unspecified), the “viability change, negative = cytotoxic” value was 0.984%.
For Cc1occc1S, the “viability change, negative = cytotoxic” value was -5.69%.
For CC/C(=C\C(=N/O)C(N)=O)C(C)[N+](=O)[O-] (stereo unspecified), the “viability change, negative = cytotoxic” value was -19%.
With CC(CN)CCCN (stereo unspecified) the “viability change, negative = cytotoxic” value was 3.23%.
In the case of CC(C)NCC(O)COc1ccc(CC(N)=O)cc1 (stereo unspecified), the “viability change, negative = cytotoxic” value is reported as -1.57%.
In the case of CCN(CC)CCc1nc(-c2ccccc2)no1, the “viability change, negative = cytotoxic” value is reported as 4.83% [at 42.5 µM].
With CC(=O)O[C@H]1C[C@@H]2CC[C@@H]3[C@H](CC[C@@]4(C)[C@H]3C[C@H]([N+]3(C)CCCCC3)[C@@H]4OC(C)=O)[C@@]2(C)C[C@@H]1N1CCCCC1 the “viability change, negative = cytotoxic” value was 1.73% [at 42.5 µM].
With Cc1cc(NC(=O)C(=O)O)cc(C)c1Oc1ccc(O)c2c1CCC2 the “viability change, negative = cytotoxic” value was -0.757%.
For OC(CCN1CCCCC1)(c1ccccc1)C1CCCCC1 (stereo unspecified), the “viability change, negative = cytotoxic” value was -18% [at 42.5 µM].
For Nc1nc(N)c(-c2ccccc2)s1, the “viability change, negative = cytotoxic” value was 7.76% [at 42.5 µM].
In the case of CC(C)(C)c1ccc(S)cc1, the “viability change, negative = cytotoxic” value is reported as 2.44%.
In the case of NCc1ccccc1, the “viability change, negative = cytotoxic” value is reported as 2.65%.
For CC(=O)N(CC(=O)N(C)C)c1ccccc1, the “viability change, negative = cytotoxic” value was -3.69% [at 42.5 µM].
In the case of CC(C)CC=O, the “viability change, negative = cytotoxic” value is reported as -3.9%.
For O=S1(=O)N=C(O)c2ccccc21, the “viability change, negative = cytotoxic” value was 0.0598% [at 42.5 µM].
For O=[N+]([O-])c1cccc(Cl)c1Cl, the “viability change, negative = cytotoxic” value was 0.265%.
With CC(=O)NCCCS(=O)(=O)O the “viability change, negative = cytotoxic” value was -0.53% [at 42.5 µM].
For NC[C@H]1O[C@H](O[C@H]2[C@H](O)[C@@H](O[C@H]3O[C@H](CO)[C@@H](O)[C@H](N)[C@H]3O)[C@H](N)C[C@@H]2N)[C@H](O)[C@@H](O)[C@@H]1O, the viability change, negative = cytotoxic was -3.02% [at 8.39 µM].
For Cc1ccc(C(N)=O)cc1N, the “viability change, negative = cytotoxic” value was 0.825%.
For C=C(C)C(=O)OCCOc1ccccc1, the “viability change, negative = cytotoxic” value was 4.55%.
For C=CC(=O)OCCOC(=O)CCC(=O)O, the “viability change, negative = cytotoxic” value was -15.7%.
With O=C(O)[C@@H]1[C@H]2C[C@H]3c4[nH]c5ccccc5c4CCN3C[C@@H]2CC[C@@H]1O the “viability change, negative = cytotoxic” value was 4.14% [at 42.5 µM].
For Cn1c(NCCN(CCO)CCCc2ccc([N+](=O)[O-])cc2)cc(=O)n(C)c1=O, the “viability change, negative = cytotoxic” value was 5.58% [at 42.5 µM].
In the case of CCCCCCCC/C=C\CCCCCCCC(N)=O, the “viability change, negative = cytotoxic” value is reported as 9.43%.
With CN1CCC[C@@H]1c1cccnc1 the “viability change, negative = cytotoxic” value was 4.5% [at 42.5 µM].
For Cc1nc2ccccc2n1Cc1ccc(Cl)cc1, the “viability change, negative = cytotoxic” value was -26.9% [at 42.5 µM].
In the case of CC(C)CCCC(C)CCO (stereo unspecified), the “viability change, negative = cytotoxic” value is reported as -3.4%.
With Cc1cccc(OCCOc2cccc(C)c2)c1 the “viability change, negative = cytotoxic” value was -2.07%.
In the case of CCCCCCCCCCCCCCCCCBr, the viability change, negative = cytotoxic is reported as -1.41% [at 19 µM].
In the case of C=C(C)C(=O)OC(C)C, the “viability change, negative = cytotoxic” value is reported as 1.77%.
With CN1CCC(=C2c3ccccc3C=Cc3ccccc32)CC1 the “viability change, negative = cytotoxic” value was -18% [at 42.5 µM].
In the case of CCCC[C@H]1CN(CC2CCOCC2)C(=O)OC12CCN(C1(C)CCN(C(=O)c3c(C)ncnc3C)CC1)CC2, the “viability change, negative = cytotoxic” value is reported as -4.91%.
In the case of CC(=O)[C@@]1(O)CC[C@H]2[C@@H]3C[C@H](C)C4=CC(=O)CC[C@]4(C)[C@H]3CC[C@@]21C, the “viability change, negative = cytotoxic” value is reported as 9.26% [at 42.5 µM].
With Nc1nc(CC(=O)O)cs1 the “viability change, negative = cytotoxic” value was -8.29%.
For CC(=O)SCc1ccco1, the “viability change, negative = cytotoxic” value was 5.36%.
With CCCC(=O)OCC the “viability change, negative = cytotoxic” value was 0.467%.
With Cc1c(Cn2ccnc2)c2ccccc2n1CCC(=O)O the “viability change, negative = cytotoxic” value was 3.39% [at 42.5 µM].

Assay: qHTS assay to identify small molecule antagonists of the constitutive androstane receptor (CAR) signaling pathway - cell viability counter screen (AID 1224837)
Settings: HepG2-CYP2B6-hCAR viability, CellTiter-Fluor, 23 h, co-treated with 50 nM CITCO; series mostly up to 92.4 µM; activity change, negative = cytotoxicity: at the top concentration
Outline: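 HepG2-CYP2B6-hCAR cells, 2500/well, 4 hr pre-incubation; compound titration, 15 conc.; CITCO 50 nM final; 23 hr, 37 C/5% CO2; CellTiter-Fluor, fluorescence intensity.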
In the case of C[Si](C)O[Si](C)(C)O[Si](C)(C)O[Si](C)C, the “activity change, negative = cytotoxicity” value is reported as 6.72%.
In the case of O=C(O)C1CCC(C(=O)O)CC1 (stereo unspecified), the “activity change, negative = cytotoxicity” value is reported as 3.17%.
In the case of CC/C(=C\C(=N/O)C(N)=O)C(C)[N+](=O)[O-] (stereo unspecified), the “activity change, negative = cytotoxicity” value is reported as 1.5%.
For CC(CN)CCCN (stereo unspecified), the “activity change, negative = cytotoxicity” value was 3.97%.
In the case of CC(C)NCC(O)COc1ccc(CC(N)=O)cc1 (stereo unspecified), the “activity change, negative = cytotoxicity” value is reported as -5.43%.
In the case of CCN(CC)CCc1nc(-c2ccccc2)no1, the “activity change, negative = cytotoxicity” value is reported as 5.94% [at 42.5 µM].
In the case of CC(=O)O[C@H]1C[C@@H]2CC[C@@H]3[C@H](CC[C@@]4(C)[C@H]3C[C@H]([N+]3(C)CCCCC3)[C@@H]4OC(C)=O)[C@@]2(C)C[C@@H]1N1CCCCC1, the “activity change, negative = cytotoxicity” value is reported as -0.627% [at 42.5 µM].
For Cc1cc(NC(=O)C(=O)O)cc(C)c1Oc1ccc(O)c2c1CCC2, the “activity change, negative = cytotoxicity” value was 0.549%.
For Nc1nc(N)c(-c2ccccc2)s1, the “activity change, negative = cytotoxicity” value was -1.11% [at 42.5 µM].
With CC(C)(C)c1ccc(S)cc1 the “activity change, negative = cytotoxicity” value was 2.12%.
With NCc1ccccc1 the “activity change, negative = cytotoxicity” value was 7.31%.
With CC(=O)N(CC(=O)N(C)C)c1ccccc1 the “activity change, negative = cytotoxicity” value was -11.1% [at 42.5 µM].
In the case of O=S1(=O)N=C(O)c2ccccc21, the “activity change, negative = cytotoxicity” value is reported as 4.58% [at 42.5 µM].
With O=[N+]([O-])c1cccc(Cl)c1Cl the “activity change, negative = cytotoxicity” value was 1.42%.
Compound NC[C@H]1O[C@H](O[C@H]2[C@H](O)[C@@H](O[C@H]3O[C@H](CO)[C@@H](O)[C@H](N)[C@H]3O)[C@H](N)C[C@@H]2N)[C@H](O)[C@@H](O)[C@@H]1O has an activity change, negative = cytotoxicity of 2.42% [at 8.39 µM].
With Cc1ccc(C(N)=O)cc1N the “activity change, negative = cytotoxicity” value was -0.884%.
With C=C(C)C(=O)OCCOc1ccccc1 the “activity change, negative = cytotoxicity” value was 5.27%.
For C=CC(=O)OCCOC(=O)CCC(=O)O, the “activity change, negative = cytotoxicity” value was -24%.
With O=C(O)[C@@H]1[C@H]2C[C@H]3c4[nH]c5ccccc5c4CCN3C[C@@H]2CC[C@@H]1O the “activity change, negative = cytotoxicity” value was 0.973% [at 42.5 µM].
With Cn1c(NCCN(CCO)CCCc2ccc([N+](=O)[O-])cc2)cc(=O)n(C)c1=O the “activity change, negative = cytotoxicity” value was 0.31% [at 42.5 µM].
In the case of CCCCCCCC/C=C\CCCCCCCC(N)=O, the “activity change, negative = cytotoxicity” value is reported as 2.24%.
For CN1CCC[C@@H]1c1cccnc1, the “activity change, negative = cytotoxicity” value was -0.998% [at 42.5 µM].
With CC(C)CCCC(C)CCO (stereo unspecified) the “activity change, negative = cytotoxicity” value was -0.096%.
In the case of Cc1cccc(OCCOc2cccc(C)c2)c1, the “activity change, negative = cytotoxicity” value is reported as 2.3%.
In the case of CCCCCCCCCCCCCCCCCBr, the activity change, negative = cytotoxicity is reported as 0.897% [at 19 µM].
In the case of C=C(C)C(=O)OC(C)C, the “activity change, negative = cytotoxicity” value is reported as -0.0582%.
With CN1CCC(=C2c3ccccc3C=Cc3ccccc32)CC1 the “activity change, negative = cytotoxicity” value was -21.3% [at 42.5 µM].
For CCCC[C@H]1CN(CC2CCOCC2)C(=O)OC12CCN(C1(C)CCN(C(=O)c3c(C)ncnc3C)CC1)CC2, the “activity change, negative = cytotoxicity” value was 0.338%.
With CC(=O)[C@@]1(O)CC[C@H]2[C@@H]3C[C@H](C)C4=CC(=O)CC[C@]4(C)[C@H]3CC[C@@]21C the “activity change, negative = cytotoxicity” value was 0.384% [at 42.5 µM].
In the case of Nc1nc(CC(=O)O)cs1, the “activity change, negative = cytotoxicity” value is reported as 0.335%.
In the case of CC(=O)SCc1ccco1, the “activity change, negative = cytotoxicity” value is reported as -1.42%.
With CCCC(=O)OCC the “activity change, negative = cytotoxicity” value was -7.12%.
With Cc1c(Cn2ccnc2)c2ccccc2n1CCC(=O)O the “activity change, negative = cytotoxicity” value was 1.65% [at 42.5 µM].
